# Screening data: PubChem, several laboratories
# Pemphigus Ab inh – inhibitors of pemphigus antibody binding to human desmoglein-3 | DSG3-coupled beads, scFv-anti-DSG3-GFP binding, flow cytometry; active compounds read low | binding (percent of control), % at 10 µM | 310,000 tested, 0.48% active | AID 588358;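 active means binding more than 3 SD below its plate's average and above zero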;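 further: hits lower antibody fragment binding to DSG3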
# M18AAP inhibitor – PfM18AAP enzyme inhibition | recombinant PfM18AAP, H-Glu-NHMec fluorogenic cleavage | inhibition, % at 7.35 µM | 290,000 tested, 1.2% active | AID 1822;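 active means inhibition above the campaign mean inhibition over all tested compounds plus 3 SD, cut at about 28% in these data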
# PAFAH2 FP inh – PAFAH2 (human) inhibition. inhibition, % at 3.39 µM. AID 492956. Q99487. 340,000 tested, 0.99% active. recombinant PAFAH2, FP-rhodamine activity probe, fluorescence polarization;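 active means inhibition above the mean over all tested compounds plus 3 SD, cut at about 30% in these data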;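 further: inhibitors block probe labeling of enzyme so polarization drops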
# pPAFAH FP inh – pPAFAH (human) enzyme inhibition | Q13093 | recombinant pPAFAH, FP-rhodamine probe fluorescence polarization | inhibition, % at 3.39 µM | 330,000 tested, 1.5% active;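 active means inhibition above the mean inhibition across the screen plus 3 SD, cut at about 25% in these data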;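 further: inhibitors block binding of the rhodamine activity-based probe so polarization drops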
# PAFAH1B3 FP inh – PAFAH1B3 (human) inhibition. inhibition, % at 3.39 µM. Q15102. 340,000 tested, 0.28% active. AID 492972. recombinant PAFAH1B3, FP-rhodamine probe, fluorescence polarization;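 active means inhibition above the screen-wide average of all tested compounds plus 3 SD, cut at about 25% in these data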
# Target sequence (Q15102 whole entry, looked up): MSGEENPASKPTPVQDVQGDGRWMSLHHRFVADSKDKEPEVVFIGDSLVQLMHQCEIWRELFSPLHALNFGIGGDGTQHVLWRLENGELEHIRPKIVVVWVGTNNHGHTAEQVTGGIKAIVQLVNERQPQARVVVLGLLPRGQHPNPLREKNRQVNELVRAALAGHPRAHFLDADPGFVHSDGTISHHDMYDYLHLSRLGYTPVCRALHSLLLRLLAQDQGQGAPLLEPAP
# PAFAH1B2 FP inh – inhibitors of human PAFAH1B2 | recombinant PAFAH1B2, FP-rhodamine activity probe, fluorescence polarization | P68402 | 340,000 tested, 1.2% active | inhibition, % at 3.39 µM;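 active means inhibition above the mean of all tested compounds plus 3 SD, cut at about 24% in these data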
# pPAFAH confirm – pPAFAH (human) inhibition, confirmed; 2,300 tested, 72% active; recombinant pPAFAH, FP-Rh probe fluorescence polarization; shares compounds with pPAFAH FP inh; inhibition, % at 3.39 µM;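 active means mean inhibition of the triplicate above the hit cutoff set for the earlier primary screen, cut at about 25% in these data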
# Numbers stand for hits; - = inactive; . = no result shown. Only some compounds are listed: those with a hit (about 3.8% of all), similar ones and a draw of the others.
SMILES,Pemphigus Ab inh,M18AAP inhibitor,PAFAH2 FP inh,pPAFAH FP inh,PAFAH1B3 FP inh,PAFAH1B2 FP inh,pPAFAH confirm
O=[N+]([O-])c1cc(S(=O)(=O)N2CCCCC2)ccc1NCCCN1CCOCC1,-,-,-,-,-,-,.
CC(C)(C)N(Cc1ccccc1)C(=O)CSc1nc2ccccc2c(=O)[nH]1,-,-,-,-,-,-,.
CCOC(=O)Cc1nnc(Nc2cc(C)ccc2C)c2ccccc12,-,-,-,-,-,-,.
O=C(CCOc1ccccc1)Nc1ccnn1C1CCN(Cc2ccc(CO)o2)CC1,-,-,-,43,-,-,-
CCOC(=O)c1cc(C#N)c(SCC(=O)OC)[nH]c1=O,-,-,-,35,-,-,-
O=C(c1ccc2c(=O)n(Cc3ccccc3)c(=S)[nH]c2c1)N1CCOCC1,-,-,-,-,-,-,.
FC(F)(F)c1ccc2c(c1)N1CCCC1CN2 (configuration not stated),-,-,-,-,-,-,.
O=C(CNC(c1ccccc1)c1ccccc1)Nc1c(F)cccc1F,-,-,-,89.2,-,-,-
Nc1nc(-c2ccccc2)c(N=Nc2ccccc2Cl)s1,-,-,-,39,-,-,53
O=C(O)CCN1C(=O)/C(=C\c2cccc(Oc3ccccc3)c2)SC1=S,-,-,-,36,-,28,-
Cc1ccc(CNC(=O)c2ccc3c(=O)n(CC4CCCO4)c(=S)[nH]c3c2)cc1 (configuration not stated),-,-,-,-,-,-,.
N/C(Cc1cccc2ccccc12)=N\OC(=O)c1cccs1,-,-,-,-,-,-,.
CCOC(=O)C1CCCN(C(=O)c2cc(-c3ccncc3)nc3ccccc23)C1 (configuration not stated),-,.,-,-,-,-,.
CCc1nc2ccccc2c(C(=O)Nc2ccc(F)cc2)c1C,-,-,-,-,-,-,.
CCOc1ccc(-n2ccnc2)nn1,-,-,-,45,-,-,-
COCCNC(=O)c1cccc(OC2CCN(Cc3ccc(Cl)c(F)c3)CC2)c1,-,-,-,-,-,-,.
CCN(CC)c1ccc(NC(=O)CSc2nc3nc(C)cc(C)c3c(=O)[nH]2)cc1,-,.,-,-,-,-,.
COc1ccc(N/N=C(/C(C)=O)N2CCCc3ccccc32)cc1,.,-,-,-,-,-,.
CCCCn1nnnc1NCc1ccc(C)cc1,-,-,-,.,-,-,.
O=C(NCCC1=CCCCC1)c1cc(COc2c(F)cccc2F)on1,-,-,-,-,-,-,.
Clc1ccc(Cn2cc(/C=N/n3cnnc3)c3ccccc32)cc1,.,-,-,-,-,-,.
Cc1c(NS(=O)(=O)c2cc(C(=O)NCCN(C)C)ccc2Cl)c(=O)n(-c2ccccc2)n1C,-,-,-,51,-,-,-
CCCC(=O)NC(c1cccs1)c1cc([N+](=O)[O-])c2cccnc2c1O (configuration not stated),-,-,-,68,-,-,73
O=C(O)c1cc(O)c2c(c1)C(=O)c1cccc(O)c1C2=O,.,28,34,36,-,-,-
CSc1ncccc1C(=O)OCC(=O)NC1CCC(C)CC1 (configuration not stated),-,.,36.4,51.9,-,-,-
O=C1CC(=O)N(Cc2ccco2)C(=S)N1,-,-,-,41,-,-,-
Nc1nc(-c2cccnc2)nn1C(=O)c1ccccc1Cl,-,-,-,.,-,-,.
NNC(=S)Nc1cccc(-c2n[nH]c(=S)o2)c1,-,-,-,39,-,-,-
